# Many of the other results were omitted from the sample, so the strongest signals are more common in it than they were.
# B1: LSectin (Mus musculus), Q8BNX1 (protein)
# chain: MNTGEYNKLGSAIEEVSRGQLGRWECYKQRLFFLVLALLVATVLWALILSTLLSSASSKLRVLLSHQDLLRTNASEQKMTLSSLKDDIGACRNCCSVTKAQLQTTLAEFKDIQAKLMEQESILKELQERVTQDLAKASRDRENIRSELFQALEAVKRQNSSCEQCPPSWLPFQGSCYYFSETQATWDTAQSYCGGQGAHLVIVRGLNEQGFLSQHTRGRGYWLGLRAVRHLNKIQGYRWVDGASLNFSHWNSGEPNDSRGHEDCIMMLHSGLWNDAPCTNERDGWICEKRSSCY
# What was measured:
# Experiment in all cases: glycan array binding signal (z-score within array); higher = stronger binding
# Conditions in all cases: glycan notation: IUPAC condensed, linker removed
# [1] = molecular target: Fuc(a1-2)Gal(b1-3)GlcNAc(b1-2)Man(a1-3)[Fuc(a1-2)Gal(b1-3)GlcNAc(b1-2)Man(a1-6)]Man(b1-4)GlcNAc(b1-4)GlcNAc
# How it was run: (§1)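 The binding signal is a Z-score computed within each array and averaged over linkers. Arrays of the same protein sequence at different concentrations or buffers were also averaged together. Data originate from 3228 arrays in the Consortium for Functional Glycomics database, kept only where the protein sequence was available.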
# [2] = molecular target: Fuc(a1-2)Gal(b1-3)GlcNAc(b1-3)[Fuc(a1-3)[Gal(b1-4)]GlcNAc(b1-6)]Gal(b1-4)Glc
# How it was run: as §1
# [3] = molecular target: Fuc(a1-2)Gal(b1-3)GlcNAc(b1-3)[Gal(b1-4)GlcNAc(b1-6)]Gal(b1-4)Glc
# How it was run: as §1
# Fuc(a1-2)[Gal(a1-3)]Gal = molecular target: Fuc(a1-2)[Gal(a1-3)]Gal
# How it was run: as §1
# [4] = molecular target: Fuc(a1-2)[Gal(a1-3)]Gal(b1-4)[Fuc(a1-3)]Glc
# How it was run: as §1
# [5] = molecular target: Fuc(a1-2)[GalNAc(a1-3)]Gal(b1-4)GlcNAc
# How it was run: as §1
# [6] = molecular target: Fuc(a1-2)[GalNAc(a1-3)]Gal(b1-4)GlcNAc(b1-3)Gal(b1-4)GlcNAc
# How it was run: as §1
# [7] = molecular target: Fuc(a1-3)[Gal(b1-4)]GlcNAc(b1-2)Man(a1-3)[Fuc(a1-3)[Gal(b1-4)]GlcNAc(b1-2)Man(a1-6)]Man(b1-4)GlcNAc(b1-4)GlcNAc
# How it was run: as §1
# [8] = molecular target: Gal(a1-4)Gal(b1-4)GlcNAc(b1-2)Man(a1-3)[Gal(a1-4)Gal(b1-4)GlcNAc(b1-2)Man(a1-6)]Man(b1-4)GlcNAc(b1-4)GlcNAc
# How it was run: as §1
# Gal(b1-3)GlcNAc = molecular target: Gal(b1-3)GlcNAc
# How it was run: as §1
# [9] = molecular target: Gal(b1-3)GlcNAc(b1-3)Gal(b1-3)GlcNAc
# How it was run: as §1
# [10] = molecular target: Gal(b1-3)GlcNAc(b1-3)Gal(b1-4)GlcNAc
# How it was run: as §1
# [11] = molecular target: Gal(b1-3)[Fuc(a1-4)]GlcNAc(b1-3)Gal(b1-3)[Fuc(a1-4)]GlcNAc
# How it was run: as §1
# [12] = molecular target: Gal(b1-4)GlcNAc(b1-2)Man(a1-6)[GlcNAc(b1-2)Man(a1-3)]Man(b1-4)GlcNAc(b1-4)GlcNAc
# How it was run: as §1
# [13] = molecular target: Gal(b1-4)GlcNAc(b1-3)[Gal(b1-4)GlcNAc(b1-6)]GalNAc
# How it was run: as §1
# Gal6S(b1-3)GlcNAc = molecular target: Gal6S(b1-3)GlcNAc
# How it was run: as §1
# [14] = molecular target: GalNAc(a1-3)GalNAc(a1-3)Gal(a1-4)Gal(b1-4)GlcNAc
# How it was run: as §1
# Glc(b1-4)Glc = molecular target: Glc(b1-4)Glc
# How it was run: as §1
# GlcA(b1-3)Gal = molecular target: GlcA(b1-3)Gal
# How it was run: as §1
# [15] = molecular target: GlcNAc(a1-3)Gal(b1-4)GlcNAc
# How it was run: as §1
# [16] = molecular target: GlcNAc(b1-2)Man(a1-3)[GlcNAc(b1-2)Man(a1-6)]Man(b1-4)GlcNAc(b1-4)GlcNAc
# How it was run: as §1
# [17] = molecular target: GlcNAc(b1-2)Man(a1-3)[GlcNAc(b1-2)Man(a1-6)]Man(b1-4)GlcNAc(b1-4)[Fuc(a1-6)]GlcNAc
# How it was run: as §1
# [18] = molecular target: GlcNAc(b1-2)Man(a1-3)[GlcNAc(b1-4)][GlcNAc(b1-2)Man(a1-6)]Man(b1-4)GlcNAc(b1-4)GlcNAc
# How it was run: as §1
# [19] = molecular target: GlcNAc(b1-2)[GlcNAc(b1-6)]Man(a1-6)[GlcNAc(b1-2)Man(a1-3)]Man(b1-4)GlcNAc(b1-4)GlcNAc
# How it was run: as §1
# [20] = molecular target: GlcNAc(b1-2)[GlcNAc(b1-6)]Man(a1-6)[GlcNAc(b1-2)Man(a1-3)][GlcNAc(b1-4)]Man(b1-4)GlcNAc(b1-4)GlcNAc
# How it was run: as §1
# GlcNAc(b1-3)Gal = molecular target: GlcNAc(b1-3)Gal
# How it was run: as §1
# GlcNAc3Prop(b1-4)GlcNAc = molecular target: GlcNAc3Prop(b1-4)GlcNAc
# How it was run: as §1
# [21] = molecular target: Man(a1-3)[Man(a1-6)]Man(a1-6)[Man(a1-3)]Man(b1-4)GlcNAc(b1-4)GlcNAc
# How it was run: as §1
# Neu5Ac(a2-3)Gal = molecular target: Neu5Ac(a2-3)Gal
# How it was run: as §1
# [22] = molecular target: Neu5Ac(a2-3)Gal(b1-4)[Fuc(a1-3)]GlcNAc(b1-3)GalNAc
# How it was run: as §1
# [23] = molecular target: Neu5Ac(a2-3)Gal(b1-4)[Fuc(a1-3)]GlcNAc(b1-6)[Neu5Ac(a2-3)Gal(b1-3)]GalNAc
# How it was run: as §1
# Neu5Ac(a2-6)Gal = molecular target: Neu5Ac(a2-6)Gal
# How it was run: as §1
# [24] = molecular target: Neu5Ac(a2-6)Gal(b1-3)GlcNAc(b1-3)[Gal(b1-4)GlcNAc(b1-6)]Gal(b1-4)Glc
# How it was run: as §1
# [25] = molecular target: Neu5Ac(a2-6)Gal(b1-4)GlcNAc(b1-2)Man(a1-6)[GlcNAc(b1-2)Man(a1-3)]Man(b1-4)GlcNAc(b1-4)GlcNAc
# How it was run: as §1
# [26] = molecular target: Neu5Ac(a2-6)Gal(b1-4)GlcNAc(b1-3)Gal(b1-4)GlcNAc(b1-3)Gal(b1-4)GlcNAc
# How it was run: as §1
# [27] = molecular target: Neu5Ac(a2-6)GalNAc(b1-4)GlcNAc
# How it was run: as §1
# [28] = molecular target: Neu5Ac(a2-6)GlcNAc(b1-4)GlcNAc
# How it was run: as §1
# [29] = molecular target: Neu5Ac(a2-8)Neu5Ac(a2-3)Gal(b1-4)Glc
# How it was run: as §1
# [30] = molecular target: Neu5Ac9Ac(a2-6)Gal(b1-4)GlcNAc
# How it was run: as §1
# [31] = molecular target: Neu5Gc(a2-3)Gal(b1-4)GlcNAc
# How it was run: as §1
binder,measurement,setting,value
B1,glycan array binding signal (z-score),[1],-0.18
same,glycan array binding signal (z-score),[2],-0.187
same,glycan array binding signal (z-score),[3],-0.188
same,glycan array binding signal (z-score),Fuc(a1-2)[Gal(a1-3)]Gal,-0.145
same,glycan array binding signal (z-score),[4],-0.124
same,glycan array binding signal (z-score),[5],-0.176
same,glycan array binding signal (z-score),[6],-0.185
same,glycan array binding signal (z-score),[7],-0.158
same,glycan array binding signal (z-score),[8],-0.18
same,glycan array binding signal (z-score),Gal(b1-3)GlcNAc,-0.132
same,glycan array binding signal (z-score),[9],-0.18
same,glycan array binding signal (z-score),[10],-0.175
same,glycan array binding signal (z-score),[11],-0.172
same,glycan array binding signal (z-score),[12],4.08
same,glycan array binding signal (z-score),[13],-0.192
same,glycan array binding signal (z-score),Gal6S(b1-3)GlcNAc,-0.188
same,glycan array binding signal (z-score),[14],-0.19
same,glycan array binding signal (z-score),Glc(b1-4)Glc,-0.17
same,glycan array binding signal (z-score),GlcA(b1-3)Gal,-0.169
same,glycan array binding signal (z-score),[15],-0.14
same,glycan array binding signal (z-score),[16],6.38
same,glycan array binding signal (z-score),[17],5.47
same,glycan array binding signal (z-score),[18],7.84
same,glycan array binding signal (z-score),[19],4.99
same,glycan array binding signal (z-score),[20],7.22
same,glycan array binding signal (z-score),GlcNAc(b1-3)Gal,-0.164
same,glycan array binding signal (z-score),GlcNAc3Prop(b1-4)GlcNAc,-0.168
same,glycan array binding signal (z-score),[21],-0.172
same,glycan array binding signal (z-score),Neu5Ac(a2-3)Gal,-0.148
same,glycan array binding signal (z-score),[22],-0.154
same,glycan array binding signal (z-score),[23],-0.181
same,glycan array binding signal (z-score),Neu5Ac(a2-6)Gal,-0.118
same,glycan array binding signal (z-score),[24],-0.187
same,glycan array binding signal (z-score),[25],4.19
same,glycan array binding signal (z-score),[26],-0.182
same,glycan array binding signal (z-score),[27],3.69
same,glycan array binding signal (z-score),[28],-0.18
same,glycan array binding signal (z-score),[29],-0.158
same,glycan array binding signal (z-score),[30],-0.16
same,glycan array binding signal (z-score),[31],-0.156

# Source: the supplement of paper PMC8728848
